Experimental data: PubChem BioAssay AID902 (National Center for Advancing Translational Sciences (NCATS), 2007)
Where “and” joins values, the source holds several entries; their conditions need not be identical. Equal entries are not always repeated. In all, about 130,000 compounds went through this assay and about 1,900 (1.5%) were called active. Inconclusive results (about 5%) are left out. The call rests on the fitted dose curve; in most records, active means well fitted cell-killing curve with a large enough effect; inconclusive means small, poorly fitted or top-dose-only effect; inactive means no such curve, though single readings can be large or run the other way. What follows is part of a selection rich in actives, with near analogues and random picks from the rest. The source holds several records for some structures; these can differ, active in one and inactive in another.

experiment: qHTS Screen for Compounds that Selectively Target Cancer Cells with p53 Mutations: Cytotoxicity of p53ts Cells at the Nonpermissive Temperature; conditions: H1299-p53A138V viability at 39C, ATP luminescence, 24 h; series mostly up to 46.1 µM; activity change, negative = cell killing: at the top concentration; further: nearly all actives have a fitted effect of over 55% in size
On the % scale 0 is the no-effect control and ±100 the full control effect; potency means the concentration at half of the fitted maximal effect.

| Compound | activity change, negative = cell killing | Potency |
| --- | --- | --- |
| CSc1nc(Nc2ccc(F)cc2)cc(-c2ccccc2)n1 | – | 12.6 µM (active) |
| CC1=C(c2ccc(C)cc2)S(=O)(=O)NC1=NCCCN1CCN(c2cc(C)ccc2C)CC1 | 35.5% (inactive) | – |
| COc1ccc(Br)cc1CNC(=O)c1cc(=O)[nH]c2ccc(S(=O)(=O)N3CCCC3)cc12 | -16.2% (inactive) | – |
| O=C(Cn1nnc(-c2ccccc2)n1)NCc1ccccc1 | 6.92% (inactive) | – |
| CC1=C(c2ccc(Cl)cc2)S(=O)(=O)N=C1N1CCN(c2cc(C)ccc2C)CC1 | 0.663% (inactive) | – |
| Cc1c(C(=O)N2CC(C)OC(C)C2)sc2nc(-c3ccccc3)cn12 (stereo unspecified) | -12.2% (inactive) | – |
| Cn1c(=O)n(Cc2c(F)cccc2Cl)c(=O)c2c1nc1n2CCN1c1ccc(F)cc1 | -11.7% (inactive) | – |
| CCSc1ncc(Cl)c(C(=O)Nc2cc(C)ccc2C)n1 | -3.08% (inactive) | – |
| COc1cc(CNCCSc2nnnn2C)ccc1OCc1c(F)cccc1Cl | -22.3% (inactive) | – |
| CN1CCCC1CCO[C@@](C)(c1ccccc1)c1ccc(Cl)cc1 (stereo partly specified) | -25.6% (inactive) | – |
| CCOc1ccc(C2C(C(=O)NC)=C(C)Nc3nc4ccccc4n32)cc1OC (stereo unspecified) | 8.77% (inactive) | – |
| CC(=O)N1CCc2cc(Br)cc(S(=O)(=O)CCC(=O)NCCc3ccc(Cl)cc3)c21 | -2.18% (inactive) | – |
| c1ccc(CNc2ncnc3[nH]ncc23)cc1 | 29.4% (inactive) | – |
| CCc1cnc2c(c1SCC(=O)c1ccccc1)c(=O)n(C)c(=O)n2C | 23.2% (inactive) | – |
| CC(C)c1ccc(C2CC(=O)N3CN(C4CCCCC4)CSC3=C2C#N)cc1 (stereo unspecified) | 6.4% (inactive) | – |
| Cn1c(=O)c2sccc2n2c(CCC(=O)NCc3ccccc3Cl)nnc12 | -15.6% (inactive) | – |
| COc1cccc(C(=O)Nc2ccc3nc4n(c(=O)c3c2)CCCCC4)c1 | -25.8% (inactive) | – |
| CCCCc1nn2c(=O)cc(COC(=O)c3ccc(NC(=O)c4ccccc4C)cc3)nc2s1 | -22% (inactive) | – |
| O=C(CN1CCN(C2CCCCC2)CC1)Nc1ccccc1N1CCCCC1 | – | 15.8 µM (active) |
| COc1ccc(Cn2c(=O)c3oc4ccccc4c3n(CC(=O)Nc3ccc(F)cc3F)c2=O)cc1 | -13.5% (inactive) | – |
| COc1ccccc1C1C(C(=O)N2CCCCC2)=C(C)Nc2nc3ccccc3n21 (stereo unspecified) | -9.81% (inactive) | – |
| CCCN(CCC)C(=O)Cn1c(=O)n(-c2ccc(Cl)cc2)c(=O)c2c3c(sc21)CCCCC3 | -16.4% (inactive) | – |
| CN1CCC[C@@H]1CCO[C@](C)(c1ccccc1)c1ccc(Cl)cc1 | – | inactive and 12.6 µM (active) |
| CCCN(C(=O)Cn1cc(S(=O)(=O)N2CCN(c3ccccc3F)CC2)c2ccccc2c1=O)c1cccc(C)c1 | 11.6% (inactive) | – |

| Compound | activity change, negative = cell killing | Potency |
| --- | --- | --- |
| CCCCOc1ccc(CN2C(=O)C(=O)c3cc(Br)cc(C)c32)cc1OC | – | 7.94 µM (active) |
| Cc1cccc(N2CCN(S(=O)(=O)c3ccc4[nH]c5c(c4c3)CCCCC5)CC2)c1C | 7.92% (inactive) | – |
| Cc1ccc(N(CC(=O)NCc2ccc(Cl)cc2)S(=O)(=O)N(C)C)cc1 | -7.17% (inactive) | – |
| O=C(O)c1ccc(Cn2c(SCc3ccc(F)cc3)nc3ccncc32)cc1 | -19.3% (inactive) | – |
| Cc1ccc2c(=O)c(C(=O)c3cccc(Cl)c3)cn(CC(=O)NCc3ccccc3)c2n1 | 23.8% (inactive) | – |
| Cc1cccc(N2CCN(C(=O)c3ccc4c(c3)CCN4S(=O)(=O)c3ccccc3)CC2)c1C | -24.6% (inactive) | – |
| COc1ccc(-n2cnc3cc(C(=O)NC4CCCC4)ccc32)cc1 | 14% (inactive) | – |
| CCCc1[nH]nc2c1C(c1ccc(OC)c(Cn3nc(C)c(Br)c3C)c1)C(C#N)=C(N)O2 (stereo unspecified) | – | 7.94 µM (active) |
| CCS(=O)(=O)c1ncc(N(Cc2ccc(F)cc2)Cc2ccco2)c(C(=O)Nc2cc(C)ccc2C)n1 | -4.76% (inactive) | – |
| CCN(CCCNC(=O)c1ccc(Sc2ccc(C)cc2)c(NC(C)=O)c1)c1cccc(C)c1 | -24.9% (inactive) | – |
| CCOC(=O)c1c(S(=O)(=O)N2CCCC(C(=O)NCc3ccc(F)cc3)C2)c(C)n(CC)c1C (stereo unspecified) | -13.8% (inactive) | – |
| CC(C)n1c(-c2cccs2)nc2ccccc21 | -17.5% (inactive) | – |
| COC(=O)c1ccc(C2C(C(=O)Nc3ccccc3)=C(C)Nc3nc4ccccc4n32)cc1 (stereo unspecified) | – | 12.6 µM (active) |
| O=C(Nc1ccc(NC(=O)c2cccs2)cn1)c1ccco1 | – | 10 µM (active) |
| CCCCOc1ccc(C(=O)N2CC(=O)Nc3ccc(Br)cc3C2c2ccc(F)cc2)cc1 (stereo unspecified) | 6.43% (inactive) | – |
| Cc1cccc2nc(-c3ccc(Cl)s3)c(Nc3ccc4c(c3)OCCO4)n12 | -25.1% (inactive) | – |
| CC(C)c1ccc(NC(=O)c2ccc3c(O)c(S(=O)(=O)c4ccccc4)c(=O)[nH]c3c2)cc1 | – | 6.31 µM (active) |
| Cc1ccc(CCNC(=O)c2ccc3c(c2)N(Cc2cc(C)ccc2C)C(=O)c2ccccc2S3=O)cc1 (stereo unspecified) | 1.71% (inactive) | – |
| COc1ccccc1-n1nnnc1S(=O)(=O)Cc1ccc(Cl)cc1 | – | 6.31 µM (active) |
| O=C(Nc1c2c(nc3ccccc13)CCCC2)c1ccccc1Br | -2.5% (inactive) | – |
| CCN(C(=O)c1sc2cc(OC)ccc2c1Cl)c1ccccc1 | -4.72% (inactive) | – |
| CN(C)S(=O)(=O)c1ccc(C(=O)N(Cc2cccnc2)c2nc3c(F)cc(F)cc3s2)cc1 | -14.5% (inactive) | – |
| CCC(C)NC(=O)Cn1c(=O)n(-c2ccc(Cl)cc2)c(=O)c2c3c(sc21)CCCC3 (stereo unspecified) | -4.46% (inactive) | – |
| CCC(=O)N1CCc2cc(S(=O)(=O)NCCC(=O)Nc3cccc(C)c3C)ccc21 | -12.6% (inactive) | – |

| Compound | activity change, negative = cell killing | Potency |
| --- | --- | --- |
| CCc1ccc(NC(=O)C2CCCN2S(=O)(=O)c2ccc3nc(-c4ccccc4)[nH]c3c2)cc1 (stereo unspecified) | -17.1% (inactive) | – |
| COc1cccc(NC(=O)CSc2cc(=O)n(C)c3ccc(Cl)cc23)c1 | -18.7% (inactive) | – |
| COc1c2c(cc3occ(-c4ccc5c(c4)OCO5)c(=O)c13)OC(C)(C)C=C2 | – | 10 µM (active) |
| Cc1ccsc1C(=O)OCC(=O)c1cc(C)n(CC2CCCO2)c1C (stereo unspecified) | – | 7.94 µM (active) |
| CCc1cccc(-n2nnc(-c3nsc(NC(=O)c4ccc(C)cc4)n3)c2C)c1 | 7.17% (inactive) | – |
| CCc1nn(CC(=O)Nc2cccc(C)c2C)c(=O)c2cc3sccc3n12 | 9.89% (inactive) | – |
| Cc1ccc(C)c(S(=O)(=O)c2nnn3c2nc(N2CCOCC2)c2sccc23)c1 | -8.81% (inactive) | – |
| O=C(CCOc1ccccc1)N(Cc1cccnc1)c1nc2ccc(Cl)cc2s1 | 2.01% (inactive) | – |
| Cn1nnnc1SCCNCc1ccc(Cl)c(Cl)c1 | 11.3% (inactive) | – |
| COc1ccccc1N1CCN(C(=O)CN(Cc2ccc(Cl)cc2)S(C)(=O)=O)CC1 | -9.34% (inactive) | – |
| c1ccc2[nH]c(NCCN3CCOCC3)nc2c1 | 2.07% (inactive) | – |
| Cc1noc(/C=C/N(C)C)c1S(=O)(=O)N1CCCC(C(=O)Nc2cccc(F)c2)C1 (stereo unspecified) | -0.583% (inactive) | – |
| Cc1nn2c3ccccc3nc2n(C)c1=O | 0.337% (inactive) | – |
| CC1CCN(S(=O)(=O)c2ccc3c(c2)N(CC(=O)NCCc2ccccc2)C(=O)CO3)CC1 | -9.14% (inactive) | – |
| CCC(C)c1ccc2oc(-c3ccc(NC(=O)c4cc5ccccc5o4)cc3)nc2c1 (stereo unspecified) | 12.3% (inactive) | – |
| COc1ccc(C(=O)Nc2onc3c2CCCC3)cc1 | – | 10 µM (active) |
| CCOc1ccc(-c2nnc(-c3ccco3)o2)cc1 | – | 12.6 µM (active) |
| c1ccc(-c2nc(NCc3ccco3)c3ccccc3n2)cc1 | -12.3% (inactive) | – |
| Cc1ccc(Nc2c(-c3ccc(C)s3)nc3ccccn23)cc1 | 1.41% (inactive) | – |
| CCOc1ccc(-n2c(C)nc3c(cnn3-c3ccc(C)cc3)c2=O)cc1 | 6.42% (inactive) | – |
| COc1ccccc1N1CCN(Cc2nnnn2CCc2ccccc2)CC1 | 6.43% (inactive) | – |
| COc1ccc(C(=O)Nc2nonc2-c2ccc(OC)c(OC)c2)cc1Cl | -26.9% (inactive) | – |
| CC(C)(C)c1csc(NC2=NS(=O)(=O)c3ccccc32)n1 | – | 12.6 µM (active) |
| O=C(c1cccc(Br)c1)N1CCN(Cc2cc(=O)n3nc(-c4ccccc4)sc3n2)CC1 | 8.96% (inactive) | – |

| Compound | activity change, negative = cell killing | Potency |
| --- | --- | --- |
| CCC(CC)c1nnc(NS(=O)(=O)Cc2ccccc2)s1 | 2.97% (inactive) | – |
| CCN(CC)S(=O)(=O)c1cc(C(=O)Nc2ccccn2)ccc1C | – | 12.6 µM (active) |
| Cc1ccc(NC(=O)c2nc(S(=O)(=O)Cc3cccc(C)c3)ncc2Cl)cc1 | – | 10 µM (active) |
| Cc1ccc(CNC(=O)CN2CCN(Cc3ccc(Cl)cc3)C2=O)cc1 | -8.84% (inactive) | – |
| CCOc1ccc(N(Cc2ccccc2)C(=O)c2nc(S(C)(=O)=O)ncc2Cl)cc1 | – | 3.98 µM (active) |
| Cc1sc(C2C(C#N)=C(N)N(c3cccc(Cl)c3)C3=C2C(=O)CCC3)cc1CN1CCOCC1 (stereo unspecified) | 7.17% (inactive) | – |
| CN(C(=O)c1ccc2c(c1)N(Cc1cccc(Cl)c1)C(=O)c1ccccc1S2=O)C1CCCCC1 (stereo unspecified) | 15.2% (inactive) | – |
| CCN(C(=O)Cn1c(=O)nc(-c2ccccc2)c2cc(Cl)ccc21)c1cccc(C)c1 | – | 15.8 µM (active) |
| COc1ccc(N2CCN(C3=NS(=O)(=O)C(c4cccc(Br)c4)=C3C)CC2)cc1 | -1.65% (inactive) | – |
| CC1Cc2cc(S(=O)(=O)CCC(=O)Nc3ccc(F)c(Cl)c3)ccc2N1C(=O)C1CC1 (stereo unspecified) | -11.4% (inactive) | – |
| Oc1c(C(c2ccccc2Cl)N2CCOCC2)sc2nc(-c3ccco3)nn12 (stereo unspecified) | -14% (inactive) | – |
| CCCCN(CC)CCCNC(=O)Cn1ncc2c([nH]c3ccc(C)cc32)c1=O | -6.44% (inactive) | – |
| CCCCN1C(=O)c2[nH]nc(-c3ccccc3O)c2C1c1cccc(OCc2ccccc2)c1 (stereo unspecified) | – | 25.1 µM (active) |
| Cc1nc2sc(C(c3ccco3)N3CCOCC3)c(O)n2n1 (stereo unspecified) | 11.5% (inactive) | – |
| COc1ccc(NC(=O)CN2CCCN(Cc3ccccc3)S2(=O)=O)cc1 | -4.26% (inactive) | – |
| CCc1nn(CC(=O)Nc2cc(C)cc(C)c2)c(=O)c2cc3sccc3n12 | -9.46% (inactive) | – |
| CCN(CCCNC(=O)CSc1cc(=O)n(C)c2cc(Cl)ccc12)c1cccc(C)c1 | 3.74% (inactive) | – |
| COC(=O)c1ccc2c(=O)n(CC3CCCO3)c(=S)[nH]c2c1 (stereo unspecified) | 9.84% (inactive) | – |
| COC(=O)c1ccc(-c2nc3cc(NC(C)=O)ccc3o2)cc1 | -4.16% (inactive) | – |
| CCOC(=O)c1c(C)[nH]c(C)c1S(=O)(=O)N1CCCC(C(=O)NCc2ccccc2Cl)C1 (stereo unspecified) | 2.61% (inactive) | – |
| Cc1ccsc1C(=O)OCC(=O)c1cc2ccccc2o1 | -18.4% (inactive) | – |
| CC(C)(C)c1ccc(C(=O)N2CCC(c3nc(-c4ccc(S(=O)(=O)N5CCCC5)cc4)no3)CC2)cc1 | -24.5% (inactive) | – |
| COc1ccc(CCNC(=O)c2cc(-c3ccc4c(c3)OCO4)on2)cc1OC | -2.99% (inactive) | – |
| Cc1ccc2cc3cc(C(=O)N4CCCCCC4)oc3nc2c1 | – | 15.8 µM (active) |
